Assay outcomes deposited in PubChem by National Center for Advancing Translational Sciences (NCATS).
SW480 rerep: DNA re-replication induction in SW480 cells; SW480 DNA re-replication, Hoechst DNA content imaging, 48 h; Potency, µM (titrated, usually from 46.1 µM), most hits filed as activators; 340,000 compounds, 1.8% hits; AID 624297; also: nearly all actives have a fitted effect of over 55% in size
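SW480 cells exposed to compounds for 48 hr at 37 C, 5% CO2, then Hoechst-stained 40 min. Nuclear DNA content imaged by fluorescence scanning (405 nm excitation, 500-530 nm emission); re-replication scored as increased high-intensity nuclei.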
RORgamma inh: blocks mouse ROR gamma transcriptional activity; Potency, µM (doses to about 53.6 µM), actives largely listed as inhibitors; AID 2551; P51450; Drosophila S2 Gal4-RORgamma UAS-luciferase reporter, 20 h; 310,000 compounds, 5.4% hits; also: nearly all actives have a fitted effect of over 60% in size
Target sequence (P51450 whole entry, looked up, the tested form may be a part): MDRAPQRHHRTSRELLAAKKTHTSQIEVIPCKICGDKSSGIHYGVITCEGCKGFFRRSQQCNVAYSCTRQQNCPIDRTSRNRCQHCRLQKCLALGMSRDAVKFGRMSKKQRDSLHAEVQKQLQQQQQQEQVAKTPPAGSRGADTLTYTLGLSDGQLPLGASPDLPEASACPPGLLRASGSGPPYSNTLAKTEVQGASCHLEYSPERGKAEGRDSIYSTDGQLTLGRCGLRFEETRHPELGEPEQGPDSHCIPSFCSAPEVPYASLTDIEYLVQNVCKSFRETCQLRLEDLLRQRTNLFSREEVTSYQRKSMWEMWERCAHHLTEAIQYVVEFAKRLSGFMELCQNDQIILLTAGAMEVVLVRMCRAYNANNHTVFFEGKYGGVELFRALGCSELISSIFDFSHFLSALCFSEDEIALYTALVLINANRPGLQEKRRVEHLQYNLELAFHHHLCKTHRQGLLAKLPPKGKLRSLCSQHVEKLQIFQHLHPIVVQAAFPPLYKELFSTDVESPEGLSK
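Drosophila S2 cells stably expressing Gal4-DBD/mouse RORγ fusion under metallothionein promoter plus UAS-luciferase; compound 1 h, then 700 uM CuSO4 induction for 20 h at ambient temperature; inhibition read as reduced luminescence.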
Gal4-VP16 FLuc: Gal4-VP16 reporter inhibition counter-screen | Drosophila S2 Gal4-VP16 UAS-luciferase, luminescence, 20 h | Potency, µM (highest dose often 53.6 µM), hits mostly inhibitors | 310,000 compounds, 3.5% hits;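 also: Gal4-VP16 expression switched on by copper sulfate through the metallothionein promoter; nearly all actives have a fitted effect of over 50% in size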
IL1B secr inh: blocks inflammasome-driven IL-1 beta release; THP-1 LPS/ATP IL-1B secretion, AlphaLISA, 16 h; stronger effect = lower value; activity change, % at 57.5 µM; 360,000 compounds, 4.7% hits; AID 743279; in the data active = activity change below about -50%; inconclusive = mostly about -30% to -49%
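Secreted IL-1B measured by AlphaLISA bead assay after 16 h compound exposure of THP-1 cells; compounds (final up to 57.5 uM) added 1 h before LPS (250 ng/mL) and ATP (1.25 mM) stimulation; lower signal means less secretion.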
MCF10A rerep: DNA re-replication induction in MCF 10a cells | MCF 10A DNA re-replication, Hoechst nuclear intensity, 48 h | 350,000 compounds, 2.9% hits | Potency, µM (series often up to 46.1 µM), actives largely listed as activators | AID 624296; also: nearly all actives have a fitted effect of over 50% in size
Numbers stand for hits; i = inactive; ? = inconclusive; nt = no result shown; [ ] = remark or other dose. This is a sample that favours compounds with a hit; in the whole collection about 11% have one here. Unless noted, calls follow the shape of the dose curve; as a rule, active = well fitted curve in the direction sought with a large enough effect; inconclusive = small, poorly fitted or top-dose-only effect, or another doubt; inactive = no such curve, though single readings can be large; an effect the other way counts as inactive or inconclusive.

SMILES	SW480 rerep	RORgamma inh	Gal4-VP16 FLuc	IL1B secr inh	MCF10A rerep
CCO[C@@H]1OC(C(=O)N2CCN(Cc3ccccc3)CC2)=C[C@H](c2ccc(Br)cc2)[C@H]1CCCO	i	i	i	i	?
C=C(C)CNC(=S)N=Nc1c(O)[nH]c2ccc([N+](=O)[O-])cc12	i	2.5µM	13µM	i	i
Cc1cccc(-n2nc3c(c2NC(=O)C2CC2)CS(=O)(=O)C3)c1C	i	i	i	i	i
Cc1cccc(-c2nc(=S)c3c(n2Cc2ccco2)CCCC3)c1	?	11µM	?	i	i
Cc1cccc(C(=O)N2[C@@H](C(C)C)COc3cc(Br)ccc3S2(=O)=O)c1	i	nt	nt	i	8.2µM
Cc1ccccc1NC(=O)C1C(=O)Nc2ccccc2C(=O)N1Cc1ccccc1 (stereo unspecified)	nt	nt	nt	i	nt
Cc1cccc(NS(=O)(=O)c2ccc(C)c(C(=O)NNC(=O)c3csc(N4CCOCC4)n3)c2)c1	i	nt	nt	i	?
CN(CC(=O)Nc1cc(Cl)ccc1C#N)C1CCS(=O)(=O)C1 (stereo unspecified)	i	nt	nt	i	i
CSc1ccccc1C(=O)N1CCN(c2cccc(Cl)c2)CC1	23.1µM	i	i	i	?
Cc1ccc(OCC(=O)NNC(=S)NC(=O)c2cccs2)c(C)c1	i	10µM	11µM	i	i
Oc1ccc(/C=N/NC(=S)Nc2cccnc2)c(O)c1O	i	i	i	i	i
O=C1CCc2cc(S(=O)(=O)NC3CCCCC3)ccc2N1	i	nt	nt	i	i
CCOC(=O)c1sc2nc(C)nc(NCc3ccc(F)cc3)c2c1C	?	i	i	?	?
CC(=O)N1CCCN(Cc2cn(-c3cccc(C)c3)nc2-c2cccc(F)c2)CC1	i	i	i	i	i
O=C(NCCCSc1ccccc1)c1cc(Cl)ccc1O	i	i	i	i	?
O=C(c1cc(-c2ccc(Br)cc2)on1)N1CCOCC1	i	10µM	?	i	i
O=C1C=C(Nc2ccc(Cl)cc2)CC(c2ccccc2)C1 (stereo unspecified)	?	?	i	i	16µM
Fc1ccc(Cn2cccc2C2=NC(c3ccccc3)CO2)cc1 (stereo unspecified)	i	i	i	i	i
O=C(CCS(=O)(=O)Cc1ccccc1)N1CCN(Cc2ccccc2)CC1	i	i	i	i	10µM
C=CCc1cccc(/C=N/NC(=O)C(C)Nc2ccc(C)cc2)c1O (stereo unspecified)	16µM	0.56µM	2.8µM	i	?
CCOc1ccc(CNCc2cccnc2)cc1	i	i	i	i	i
CC(C(=O)NCCS(=O)(=O)c1ccc(Br)cc1)S(=O)(=O)c1ccc(Cl)cc1 (stereo unspecified)	i	i	i	-50.5	i
Cc1ccc(-n2nc3cc(C)c(N)cc3n2)cc1	?	i	?	i	18.4µM
CCOC(=O)c1cc2ccccc2n1C1CCN(C)CC1	nt	nt	nt	i	nt
CC(C)NC(=O)Nc1cccc2c1O[C@H](CN(C)S(C)(=O)=O)[C@@H](C)CN([C@H](C)CO)C2=O	i	nt	nt	i	i
SMILES	SW480 rerep	RORgamma inh	Gal4-VP16 FLuc	IL1B secr inh	MCF10A rerep
Cc1ccc(C)c(NC(=S)N2CCC(C(=O)c3ccc(F)cc3)CC2)c1	nt	nt	nt	i	nt
COc1ccc(-c2nc3cnc(Nc4cccc(OC)c4)nc3n(C)c2=O)cc1	nt	i	?	nt	nt
Cc1cccc(Oc2nc(-c3ccncc3)nc3ccccc23)c1	i	i	i	i	?
C=C(C)COc1ccc(-c2[nH]ncc2-c2ccccc2OC)c(O)c1	?	8.9µM	13µM	-60	15µM
COc1ccc(/C=N/n2c(=S)n(C)c3ccccc32)cc1OC	i	i	i	i	i
CC(C)(C)NS(=O)(=O)c1ccc(CCC(=O)Nc2cc(Cl)ccc2Oc2ccccc2)cc1	i	i	i	-63.2	i
c1ccc(CNc2nc(-c3cccs3)nc3ccccc23)nc1	i	i	i	-76.8	i
CN(C)c1ccc(-c2n(C)c3ccccc3[n+]2C)cc1	?	i	?	-80	?
CC(C)(C)OC(=O)N/N=C\c1ccc([N+](=O)[O-])s1	?	i	?	i	i
Cc1ccc(C2Nc3ccc4ccccc4c3C3=C2C(=O)CC(C)(C)C3)o1 (stereo unspecified)	?	i	i	-52.0	?
COCC(C)N=C1NN=C(c2ccc(NC(C)=O)cc2)CS1 (stereo unspecified)	?	?	i	i	5.8µM
CC(=O)Oc1cc2c(cc1Cl)C1(CC(c3ccccc3Cl)O2)CC(C)(C)NC(=S)N1 (stereo unspecified)	i[9.22 µM]	10µM	?	i	?
